Results published in the supplement of paper PMC12636033.
± gives the standard deviation of the averaged measurements. Whole data set: some 33,000 sequences, median “E-score (rank enrichment, -0.5 to 0.5)” near -0.0028, cut for the highest 2% near 0.23. The sample holds the highest values, similar sequences and a random draw of the others, so the mix is not that of the screen.

system: 2Sb-muMax20 (muMax20 with two 1,3-bis(methyl)benzene Cys staples, A13C/A17C and Q88C/A92C, C-terminal Lys); test: PBM 8-mer E-score (E-score (rank enrichment, -0.5 to 0.5)); higher = stronger preferential binding
Procedure: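 Protein binding microarray (universal PBM chip covering all 10-mers in fixed probe flanks) with chemically synthesized human Max(13-93) bHLH-LZ analogs (not full-length Max) bearing noncanonical residues (hArg, Tha, Aib, Nle at 65) and aromatic Cys staples. Read-out per 8-mer (and its reverse complement): E-score (rank-based enrichment, -0.5 to 0.5) and Z-score of median probe intensity.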

Row | Sequence | PBM 8-mer E-score
1 | AACCATAC | -0.0703 ± 0.11
2 | CGACGATA | -0.0378 ± 0.027
3 | ACCCGCCT | 0.0215 ± 0.042
4 | CAAACTAA | 0.0893 ± 0.026
5 | CTATGAAA | 0.122 ± 0.039
6 | ACTATAAG | 0.0622 ± 0.044
7 | CAAGCGCC | -0.226 ± 0.091
8 | CACATGTA | 0.338 ± 0.0074
9 | ACGGAACT | -0.0318 ± 0.08
10 | AATATGAT | 0.252 ± 0.03
11 | ATGCCATC | 0.134 ± 0.0047
12 | AATAATAG | 0.146 ± 0.0061
13 | GATTGCCC | -0.0998 ± 0.019
14 | ATCAATCG | 0.16 ± 0.067
15 | CCTTGTTA | 0.281 ± 0.032
16 | CCCCGCCG | 0.161 ± 0.13
17 | CGCTAGCA | -0.253 ± 0.03
18 | AGGTGCGG | 0.0251 ± 0.022
19 | CTCAGGTA | -0.158 ± 0.024
20 | ATGGGATA | 0.145 ± 0.0055
21 | ACCTATAC | 0.0485 ± 0.061
22 | TCCACAGA | -0.0264 ± 0.053
23 | GGGTGTAA | 0.0984 ± 0.049
24 | AAACCTAT | -0.107 ± 0.033
25 | CATGTTCA | 0.151 ± 0.025

Row | Sequence | PBM 8-mer E-score
26 | AGTGTGGC | -0.0951 ± 0.025
27 | AGTGGGCA | 0.0757 ± 0.023
28 | ATAGGGGA | 0.18 ± 0.0034
29 | ACGCAACC | -0.0577 ± 0.0052
30 | TATCTTGA | 0.163 ± 0.012
31 | ATCAGCCG | -0.223 ± 0.0056
32 | AAGACCCA | 0.042 ± 0.021
33 | GCACGTCC | -0.139 ± 0.095
34 | GCGTACCA | -0.0976 ± 0.0064
35 | CCCCGCCA | 0.309 ± 0.031
36 | CAGTGAAG | -0.0862 ± 0.073
37 | TAGCCCCA | 0.35 ± 0.014
38 | AAACAAAA | 0.133 ± 0.04
39 | CAACGTGG | 0.11 ± 0.044
40 | GGTATCTA | 0.0221 ± 0.013
41 | ACCATTAA | 0.298 ± 0.038
42 | CAGTATGA | 0.103 ± 0.036
43 | GCGATCGC | 0.261 ± 0.0046
44 | GGCCCGAC | -0.223 ± 0.016
45 | AAATTATC | 0.107 ± 0.0057
46 | CGCTAATA | 0.0712 ± 0.011
47 | AAGTTAAC | 0.233 ± 0.052
48 | AGCACGTG | 0.431 ± 0.0076
49 | CTTACACC | -0.035 ± 0.078
